# RORgamma inh = qHTS for inhibitors of ROR gamma transcriptional activity. Nuclear receptor ROR-gamma (Mus musculus), P51450. Drosophila S2 Gal4-RORgamma UAS-luciferase reporter, 20 h. Potency, µM (top dose mostly 53.6 µM), without a hit: at the top dose activity change, negative = inhibition, hits mostly inhibitors. 310,000 compounds, 5.4% hits. AID 2551, 2010; note: potency is the fitted concentration of half-maximal effect; nearly all actives have a fitted effect of over 60% in size
#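 Compounds are pin-transferred onto Drosophila Schneider cells expressing a copper-inducible Gal4–ROR gamma transactivation domain fusion. After 1 hr, copper sulfate is added to 700 uM final; luciferase is read 20 hr later.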
# TSHR antagonist = Antagonists of the Thyroid Stimulating Hormone Receptor: HTS campaign. Thyrotropin receptor (Homo sapiens), P16473. TSHR-expressing cells, TSH-stimulated cAMP HTRF, 2 h; active compounds read low. activity change, negative = inhibition, % at 11.5 µM. 330,000 compounds, 0.2% hits. AID 504810, 2011;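 active = activity change below a set negative limit, meaning inhibition stronger than a set level, cut at about -70% in these data; inconclusive = activity change between two set negative limits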
# Target sequence (P16473 whole entry, looked up): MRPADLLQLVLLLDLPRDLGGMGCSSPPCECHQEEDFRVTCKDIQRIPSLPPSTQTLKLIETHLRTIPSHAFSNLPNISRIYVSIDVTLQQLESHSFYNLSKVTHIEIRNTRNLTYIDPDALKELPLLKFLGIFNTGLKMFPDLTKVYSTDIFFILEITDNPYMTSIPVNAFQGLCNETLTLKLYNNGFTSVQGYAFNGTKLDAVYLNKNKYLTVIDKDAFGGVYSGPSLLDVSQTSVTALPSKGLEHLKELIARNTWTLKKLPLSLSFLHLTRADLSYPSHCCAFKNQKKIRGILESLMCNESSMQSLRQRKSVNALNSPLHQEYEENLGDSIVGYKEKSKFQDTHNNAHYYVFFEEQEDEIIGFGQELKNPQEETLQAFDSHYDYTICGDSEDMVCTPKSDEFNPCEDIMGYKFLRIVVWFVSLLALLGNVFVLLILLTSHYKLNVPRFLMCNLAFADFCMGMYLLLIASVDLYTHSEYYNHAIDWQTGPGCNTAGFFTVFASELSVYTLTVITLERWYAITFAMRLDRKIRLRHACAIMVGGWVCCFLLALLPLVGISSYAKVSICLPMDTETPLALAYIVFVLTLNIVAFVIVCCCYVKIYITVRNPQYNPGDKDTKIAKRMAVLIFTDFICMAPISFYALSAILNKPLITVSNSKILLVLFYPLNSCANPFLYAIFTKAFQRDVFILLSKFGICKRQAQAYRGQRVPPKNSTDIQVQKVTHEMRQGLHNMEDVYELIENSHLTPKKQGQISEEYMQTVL
#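 TSHR-expressing cells were treated with compounds, then stimulated with TSH at EC80 (4nM final) for 2 hours at 37 deg C. Cellular cAMP was measured by HTRF competition between lysate cAMP and cAMP-d2 for a cryptate-labelled anti-cAMP antibody.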
# VP16 counter = VP16 counterscreen qHTS for inhibitors of ROR gamma transcriptional activity; Drosophila S2 Gal4-VP16 UAS-luciferase, luminescence, 20 h; 310,000 compounds, 3.5% hits; AID 2546, 2010; Potency, µM (doses to about 53.6 µM), inactives show at the highest dose activity, negative = inhibition, actives largely listed as inhibitors;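 note: Gal4-VP16 expression switched on by copper sulfate through the metallothionein promoter; potency is the fitted concentration of half-maximal effect; nearly all actives have a fitted effect of over 50% in size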
# FBPA coupling cs = qHTS Assay for Inhibitors of Fructose-1,6-bisphosphate Aldolase from Giardia Lamblia: Coupling assay counterscreen; coupling enzyme system counterscreen, AmpLite Red fluorescence; activity change, negative = inhibition, % at 58.2 µM, hits read low; 290,000 compounds, 0.67% hits; in the data active = activity change below about -30%
#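 Coupling enzymes only (glyceraldehyde-3-phosphate) + compound, at 57.5 uM final, 10 min RT; add substrate/coupling/AmpLite Red mix, 20 min RT; fluorescence ex 525/em 598 nm. Actives flag coupling-system interference.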
# ELG1 DNA repair = qHTS screen for small molecules that inhibit ELG1-dependent DNA repair in human embryonic kidney (HEK293T) cells expressing luciferase-tagged ELG1. HEK293T ELG1-luciferase reporter, luminescence, 16 h; DNA damage induced by 5-fluorouridine. Potency, µM (doses to about 46.1 µM), for inactives: at the highest dose activity change, negative = inhibition, hits mostly inhibitors. 330,000 compounds, 2.3% hits. AID 504467, 2011; note: potency is the fitted concentration of half-maximal effect; nearly all actives have a fitted effect of over 55% in size
#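 5-Fluorouridine DNA damage + compound/DMSO, 2,000 cells/well, 16 h, 37 °C/5% CO2. ONE-Glo, 30 min RT, luminescence. Readout = decrease in reporter signal.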
# An asterisk follows results filed as active; u = inconclusive; x = not tested or not shown; [ ] = another dose, or the depositor's remark. This is a sample that favours compounds with a hit; in the whole collection about 8% have one here. Unless noted, calls come from the whole dose curve; as a rule, active = well fitted curve in the direction sought with a large enough effect; inconclusive = small, poorly fitted or top-dose-only effect, or another doubt; inactive = no such curve, though single readings can be large; an effect the other way counts as inactive or inconclusive. % is set by controls: 0 for no effect and ±100 for the full control effect.
SMILES,RORgamma inh,TSHR antagonist,VP16 counter,FBPA coupling cs,ELG1 DNA repair
COc1cc(C(=O)N/N=C(\C)Cn2nc([N+](=O)[O-])cc2C)ccc1O,u,-8,-15%,-1,1%
NC(=O)c1ccc(NC(=O)CSc2nnc(-c3ccc4c(c3)OCO4)o2)cc1,x,3,x,x,21%
COc1ccc(CCN(C)C(=O)c2cc(S(=O)(=O)NCc3ccccc3)ccc2C)cc1OC,x,5,x,x,8.2µM*
Cn1c(=O)c2c(nc(CN3CCc4ccccc4C3)n2Cc2ccccc2)n(C)c1=O,-30%,1,-8%,0,16µM*
S=c1nc[nH]c2c1cnn2Cc1ccccc1,22µM*,-5,u,0,-19%
COc1ccc(-c2onc(C)c2-c2ccc(C(=O)OC(C)C)o2)c(O)c1,14%,-30,-30%,-1,23µM*
COc1ccc(C2Oc3ccccc3C3=C2C(c2cccs2)n2ncnc2N3)cc1 (stereo not drawn),u,-10,2.5µM*,-9,u
COc1cc2c(cc1OC)C(c1ccc(N)cc1)=NNC(=O)C2,3%,x,-3%,-9,x
CCOC(=O)c1c(S(=O)(=O)NCC(=O)Nc2cccc(C)c2C)c(C)n(C)c1C,2%,-112*,5%,x,8%
CCc1ccc(/C=C2/SC(N3CCOCC3)=NC2=O)cc1,14%,-4,9%,5,0%
CCNS(=O)(=O)c1ccc(C)cc1,-3%,x,3%,x,x
NC(=S)N/N=C/c1cc([N+](=O)[O-])ccc1Cl,25µM*,4,-17%,0,-10%
O=C1c2ccccc2-c2n[nH]c(=O)c3ccc(N4CCCCC4)c1c23,35%,-6,-12%,-4,u
C=CCCC(=O)NC1CC(C)(C)Cc2c1cnn2-c1ccc(OC)cc1 (stereo not drawn),10%,-7,-4%,1,-10%
CC1=C(C)C(=O)C(C(CCCCCC(=O)O)c2ccccc2)=C(C)C1=O (stereo not drawn),-3%,x,-1%,x,x
CCn1c(C)nc2cc(S(N)(=O)=O)ccc21,4%,6,-9%,4,13%
FC(F)(F)c1cccc(NC(=S)NCCc2ccccn2)c1,4µM*,-9,11µM*,1,-6%
COc1ccc(C(=O)NNC(=O)c2cc3cc(OC)ccc3oc2=O)cc1,-7%,0,4%,3,-8%
CC(=O)Nc1ccc(/C(C)=N/Nc2nc(Nc3ccccc3)nc(N3CCOCC3)n2)cc1,10µM*,-8,u,3,6.5µM*
Cc1[nH]n(-c2ccccc2)c(=O)c1/C=N/NC(=O)c1cccc([N+](=O)[O-])c1,1µM*,4,2.5µM*,-5,0%
O=C(N/N=C/c1ccccc1Cl)C1CC1,-15%,-12,-17%,0,-1%
COc1ccc(CC(=O)Nc2cccc(-c3nnc(-c4cccc(C)c4)o3)c2)cc1OC,u,-92*,7.9µM*,0,2.9µM*
O=C(/C=C/c1ccc(F)cc1)Nc1cccc(S(=O)(=O)N2CCOCC2)c1,x,-13,x,x,u
Cc1cccc(N2CCN(C(=O)CCCn3c(=S)[nH]c4cc5c(cc4c3=O)OCO5)CC2)c1C,3.2µM*,-3,4.5µM*,-1,10µM*
CCCCN1C(=O)C2(OCCCO2)c2cccc(C)c21,7%,-6,6%,0,-3%
SMILES,RORgamma inh,TSHR antagonist,VP16 counter,FBPA coupling cs,ELG1 DNA repair
COc1cc(NC(=O)C2CCN(S(=O)(=O)c3ccc4[nH]c(=O)oc4c3)CC2)cc(OC)c1,3%,-42,7%,x,-11%
O=C(c1csnn1)N1CCC2(CC1)CN(c1cccc(-c3ccccc3)c1)C2,39%,x,5%,-3,x
S=C(NCc1ccc2[nH]c3c(c2c1)CCCC3)Nc1ccccc1Cl,3.2µM*,-7,8.9µM*,-9,-20%
CC(=O)c1c(C)[nH]c(C(=O)OCc2cccc(Cl)c2)c1C,u,-8,19%,-3,-16%
O=C(NCc1ccc2c(c1)OCO2)c1nc(Cn2cc([N+](=O)[O-])cn2)no1,5%,-8,-7%,-3,5%
O=C(NCC1CCN(Cc2ccccc2F)CC1)Nc1cc(F)ccc1F,-3%,-2,12%,-2,-7%
Cc1nn(C2CCS(=O)(=O)C2)c(Cl)c1/C=C/C(=O)OCC(=O)c1cc(C)n(-c2ccc(F)cc2)c1C (stereo not drawn),44%,-11,2%,-1,13µM*
COc1ccc2c(c1)NC(C)(C)C=C2C,-17%,0,-2%,-33*,-10%
N#Cc1cccc(-c2cc(NCc3cccs3)ncn2)c1,u,x,-7%,0,x
CCCCCCCCCCCCCCOc1ccc(C(=O)O)o1,-23%,x,-3%,9,x
O=[N+]([O-])c1cc(C=Nc2ccc3ccccc3c2)ccc1Br,20µM*,1,u,-5,u
CCOC(=O)/C(O)=C/c1ncc(C(F)(F)F)cc1Cl,8.9µM*,9,10µM*,1,10%
COc1ccc(C(CCNCc2ccc(OC(C)C)cc2)C(C)C)cc1 (stereo not drawn),13µM*,-9,u,-1,-17%
Cc1ccc(S(=O)(=O)Nc2ccccc2C(=O)Nc2nc(-c3ccc(F)cc3)cs2)cc1,16%,u,-8%,-4,u
COc1ccc(CC(=O)Nc2cccc(-c3nnc(-c4ccccc4)o3)c2)cc1OC,u,-33,u,1,5µM*
Cc1ccc2cc(CCNS(=O)(=O)c3ccc(Br)cc3)c(=O)[nH]c2c1C,27%,-9,5%,2,u
COc1ccc(-c2nnnn2C)cc1S(=O)(=O)Nc1ccc(C)cc1C,-2%,7,-17%,-1,-3%
COc1cccc(-c2cc(C(=O)Nn3cnnc3)c3ccccc3n2)c1,u,-6,u,-11,13%
Cc1csc(B(O)O)c1,-1%,x,-12%,0,x
C=CCNC(=O)c1ccccc1NC(=O)C1CC(=O)N(C(C)C)C1 (stereo not drawn),-4%,0,1%,6,u
Cc1ccc(/C=N/n2c(COc3ccccc3)n[nH]c2=S)cc1,3.2µM*,-7,u,6,2%
COc1cccc(-c2csc(N3CCN(C(=O)NC45CC6CC(CC(C6)C4)C5)CC3)n2)c1,-4%,-24,3%,-1,23µM*
C/C(=N\NC(=O)c1ccccc1)c1cccc(Br)c1,-121%,8,u,1,u
COC(=O)c1nnc(C(=O)NCc2ccccc2)c2[nH]c3ccc(OC)cc3c12,10%,x,-5%,1,x
CCc1nnc(NC(=O)c2ccc(Cl)c(S(=O)(=O)N3CCc4ccccc43)c2)s1,20µM*,-44,u,8,23µM*
